# The whole screen tested about 13,000 compounds, of which about 3,200 (25%) showed an effect of 50% or more. This is one part of the list.
# Test system: P. falciparum stage V gametocytes
# Design: BacTiter-Glo ATP luminescence viability of purified stage V gametocytes in 384-well plates, per cent inhibition versus DMSO
# Details: 48 h, 5 µM; inhibitor
row,SMILES,% Inhibition [%]
1,O=C(Cc1ccccc1)NC(Nc1ccc([N+](=O)[O-])cc1)C(Cl)(Cl)Cl (stereo not shown) [TCMDC-125789],52.36
2,CN1CCN(c2ccnc3ccc(NC(=O)Nc4cccc5c(C#N)cccc45)cc23)CC1 [TCMDC-139344],-1.771
3,COc1ccc(Cc2nc(N=C(N)Nc3ccccc3)ccc2OC)cc1 [TCMDC-138959],88.7
4,CCc1nn2c(Nc3ccncc3)cc(C)nc2c1-c1ccccc1 [TCMDC-124917],106.8
5,CC1CCC(NCc2c(O)ccc3ccccc23)CC1 (stereo not shown) [TCMDC-137602],-21.28
6,C[C@@]12C[C@@H](Nc3nc(NCCc4ccc(O)cc4)nc(N4CCNCC4)n3)C[C@@H](C1)c1cccc(Cl)c1O2 [TCMDC-134047],-6.304
7,CCN(CC)CCCN(C(=O)Nc1cc(F)cc(F)c1)c1nc(-c2ccc(F)cc2)cs1 [TCMDC-136665],-54.99
8,CO/C(=C\C=C\c1cc2cc(Cl)c(Cl)cc2[nH]1)C(=O)NCCCN1CC(C)N(C)CC1C (stereo not shown) [TCMDC-139044],-57.76
9,N#Cc1ccc(N(CCOC(=O)c2ccc(Br)s2)Cc2ccccc2C(F)(F)F)cc1C(F)(F)F [TCMDC-135739],59.47
10,CN(CC(=O)Nc1ccc(F)c(F)c1F)c1ncnc2sc(-c3ccccc3)cc12 [TCMDC-124491],23.36
11,COc1cccc(Nc2nnc(SCC(=O)NNC(=O)c3ccccn3)s2)c1 [TCMDC-124565],57.52
12,Cc1cc(C2CCN(CCCCNC(=O)c3ccc(NC(=O)c4ccc(Cl)cc4)cc3)CC2)c(C)cc1OC(C)C [TCMDC-138309],96.15
13,CCCCCCCC1CC(CC(=O)Nc2ccnc3ccc(OC)cc23)CN1 (stereo not shown) [TCMDC-139305],20.34
14,CC(C)c1ccc(NC(=O)NC2CCN(CCCCCN(C)C(=O)/C=C/c3ccc(Cl)c(Cl)c3)C2)cc1 (stereo not shown) [TCMDC-139530],-5.21
15,COc1cc2c(Nc3cccc(NC(=O)c4ccccc4)c3)ncnc2cc1OCCCN1CCOCC1 [TCMDC-135174],18.79
16,COc1cccc(CNc2noc(-c3c(-c4ccccc4)noc3C)n2)c1OC [TCMDC-134204],10.03
17,CCc1nc(N)nc(N)c1CCCOc1ccccc1Cl [TCMDC-137928],-12.09
18,Nc1ccc(-c2ccc3ccnc(N)c3c2)cc1 [TCMDC-136763],-16.03
19,CC1(C)N=C(N)N=C(N)N1OCCCOc1cccc2ccccc12 [TCMDC-131626],30.73
20,CS(=O)(=O)N(c1cccc(F)c1)c1cc(C(=O)N[C@@H](Cc2ccccc2)[C@H](O)CNCc2cccc(C(F)(F)F)c2)cc(N2CCCC2=O)c1 [TCMDC-138921],-9.659
21,CC(=O)Nc1ccc(CN2CCC(N(C)c3cc(NC(=O)c4cccc(F)c4)ccn3)CC2)cc1 [TCMDC-134981],-20.16
22,Cc1[nH]c2ccccc2c1C1CCN(CC2CCC(NC(=O)/C=C/c3ccc(Cl)c(Cl)c3)CC2)CC1 (stereo not shown) [TCMDC-139482],-16.12
23,COc1ccc(CN2CCC(C(=O)Nc3cccc(-c4cccc(Cl)c4)c3)CC2)cc1O [TCMDC-124610],-57.51
24,COc1ccc(NC(=O)C2c3ccccc3C(=O)N(C3CCCC3)C2c2cccs2)cc1 (stereo not shown) [TCMDC-125287],90.81

row,SMILES,% Inhibition [%]
1,COc1cc2nc(NCc3cccc(CNC(=O)c4ccc(-c5ccc(C(C)=O)cc5)cc4)c3)nc(N)c2cc1OC.O=C(O)C(F)(F)F [TCMDC-138177],117.9
2,O=C(NCc1ccc(Cl)c(Cl)c1)c1ccc(C2CCN(Cc3ccc4nc[nH]c4c3)CC2)cc1 [TCMDC-133069],-61.63
3,O=C(Nc1ccc(-c2cccc(-c3nc4ccccc4[nH]3)c2)cc1)Nc1ccc(F)c(F)c1F [TCMDC-133237],3.705
4,O=C(NCCc1ccccc1)N(Cc1cccc(-c2ccc(CNCc3ccc4c(c3)OCO4)cc2)c1)C1CCN(Cc2ccccc2)CC1 [TCMDC-140619],40.48
5,O=C(Nc1ccccc1Cc1ccccc1)c1ccccc1[N+](=O)[O-] [TCMDC-124438],42.41
6,CCn1c(Sc2ccc([N+](=O)[O-])c(C#N)c2)nnc1-c1ccc(Cl)cc1 [TCMDC-135235],96.27
7,O=C(NCCNc1ccnc(Nc2ccc(F)cc2)n1)c1cc2ccccc2s1 [TCMDC-133637],-20.49
8,CC(Cc1ccc(CNC(=O)NCc2ccc(CC(C)NCCc3cccc(Cl)c3)cc2)cc1)NCCc1cccc(Cl)c1 (stereo not shown) [TCMDC-139648],111.4
9,COc1cc(C(=O)Nc2cccc(-c3cn4ccc(C)cc4n3)c2)cc(OC)c1OC [TCMDC-125384],26.29
10,O=C(NCc1ccc(F)cc1)Nc1ccc(-c2ccc(-c3nc4ccccc4[nH]3)cc2)cc1 [TCMDC-133299],-2.169
11,Cc1cc(NC(=O)N=C(N)N)ccc1Cl [TCMDC-137470],23.53
12,CC(C)(CN)c1nc(-c2ccc(Br)c(O)c2)c(-c2ccncc2)[nH]1 [TCMDC-140680],-59.77
13,CCC(C)NC(=O)Nc1cccc(-c2cccc(-c3nc4c(C)cccc4[nH]3)c2)c1 (stereo not drawn) [TCMDC-133239],36.1
14,NC(N)=Nc1nc(-c2cccc(NC(=O)NCCc3c[nH]c4ccc(OCc5ccccc5)cc34)c2)cs1 [TCMDC-139557],-16.48
15,Cc1cc(=O)c(-c2ccc(Oc3ccc(OC(F)(F)F)cc3)cc2)c(C)[nH]1 [TCMDC-137390],34.7
16,COc1ccc2nccc(N3CCN(CCNCc4ccc5c(n4)NC(=O)CS5)CC3)c2n1 [TCMDC-141967],-20.32
17,CCNc1cc(C(=O)N[C@@H](Cc2ccccc2)[C@H](O)CNC23CC4CC(CC(C4)C2)C3)cc(N2CCCCS2(=O)=O)c1 [TCMDC-135352],40.45
18,O[C@@H](c1cc(C(F)(F)F)nc2c(C(F)(F)F)cccc12)[C@H]1CCCCN1 [TCMDC-124288],25.8
19,CN(C(=O)Nc1ccc(C(F)(F)F)cc1)C1CCN(CCCCCNC(=O)/C=C/c2ccc(Cl)c(Cl)c2)CC1 [TCMDC-139524],54.85
20,Cc1ccc(NC(=O)N2CCCN(CCCCCNC(=O)/C=C/c3ccc(Cl)c(Cl)c3)CC2)cc1 [TCMDC-135744],-49.55
21,Cc1ccc(-c2cc(C(=O)Nc3ccc(S(=O)(=O)N4CC(C)OC(C)C4)cc3)[nH]n2)c(O)c1 (stereo not shown) [TCMDC-125180],-20.62
22,Cc1cc(N/N=C/c2cccc([N+](=O)[O-])c2)c2ccccc2n1 [TCMDC-123977],89.22
23,COc1ccc2nccc([C@@H](O)CN3CCC(NC(=O)C(c4cc5ccccc5o4)N4CCN(C(c5ccccc5)c5ccccc5)CC4)CC3)c2c1 (stereo partly shown) [TCMDC-140990],16.51
24,COc1ccc(-c2ccc(NC(=O)c3ccc(Cl)cc3)cc2)cc1CN1CCCN(C)CC1 [TCMDC-132510],104.3

row,SMILES,% Inhibition [%]
1,NC(=O)c1ccc(C(=O)Nc2cccc(-c3cccc(-c4nc5ccc(C(F)(F)F)cc5[nH]4)c3)c2)cc1 [TCMDC-132191],5.838
2,NC(N)=Nc1ccc(OCCCCCOc2ccc(N=C(N)N)c(Cl)c2)cc1Cl [TCMDC-137577],34.57
3,Cc1cccc2[nH]c(-c3ccc(-c4cccc(NC(=O)Nc5cccc(C#N)c5)c4)cc3)nc12 [TCMDC-133198],83.69
4,Cc1ccc(C(=O)Nc2cccc([N+](=O)[O-])c2)cc1S(=O)(=O)N1CC(C)CC(C)C1 (stereo not shown) [TCMDC-123731],8.733
5,CC(=O)COc1c(C2CCN(CCCCNC(=O)c3ccc(-c4ccc(C(F)(F)F)cc4)cc3)CC2)ccc2c1CCCC2 [TCMDC-138738],105.6
6,O=C(/C=C/c1ccc(Cl)c(Cl)c1)N1CCC(CN2CCC(c3c[nH]c4cc5c(cc34)OCO5)CC2)CC1 [TCMDC-139838],-10.77
7,CCCNCc1c(O)ccc2c(CNCCC)c(O)ccc12 [TCMDC-137593],-47.95
8,CC1CC(NCCCNc2cc(=O)c3ccccc3[nH]2)c2cc(Cl)c(Cl)c(Cl)c21 (stereo not drawn) [TCMDC-139479],22.71
9,Cc1nc2ccccc2n1C1CC2CCC(C1)N2CCCC1(c2ccccc2)CCN(C(=O)OCc2ccccc2)CC1 (stereo not shown) [TCMDC-138708],52.65
10,CS(=O)(=O)CCNc1nccc(N2CCc3ncnc(Nc4ccc(OCc5cccc(F)c5)c(Cl)c4)c3C2)n1 [TCMDC-135425],8.296
11,CCC/C=C/c1c(CNCCCNc2cc(=O)c3ccccc3[nH]2)sc(CC)c1Br [TCMDC-140971],58.98
12,O=C(Nc1ccsc1)Nc1cccc(-c2ccc(-c3nc4ccc(C(F)(F)F)cc4[nH]3)cc2)c1 [TCMDC-133210],-6.282
13,Cc1ccc(-c2cc3nc4c(c(NCCCn5ccnc5)n3n2)CCC4)cc1 [TCMDC-124390],12.49
14,COc1ccc2c(c1)OC(C)(C)CC2=NOS(=O)(=O)c1ccc(C)cc1 [TCMDC-131772],-0.3703
15,O=C(Nc1ccc(Cl)cc1)c1ccc(CN2CCCN(Cc3ccc(F)cc3)CC2)cc1 [TCMDC-136408],63.43
16,COc1cc(C)nc2ccc(NC(=O)Nc3ccc([N+](=O)[O-])cc3C)cc12 [TCMDC-139395],-13.54
17,Cc1nn(CC(O)Cn2c3ccc(Br)cc3c3cc(Br)ccc32)c(C)c1Br (stereo not shown) [TCMDC-124164],72.64
18,Cc1cccc2[nH]c(-c3ccc(-c4ccc(NC(=O)Nc5ccc(F)c(F)c5F)cc4)cc3)nc12 [TCMDC-133232],3.128
19,O=C(NC1CCN(Cc2ccccc2O)C1)c1ccc(-c2ccccc2)cc1 (stereo not shown) [TCMDC-141747],74.99
20,COc1ccc(NC(=O)/C=C/c2ccc(Oc3ccccc3Cl)c([N+](=O)[O-])c2)cc1OCCN(C(C)C)C(C)C [TCMDC-140388],-71.01
21,O=C(Nc1ccc2c(c1)CCN2C1CCN(Cc2ccc(O)cc2)C1)c1ccco1 (stereo not shown) [TCMDC-135066],-16.31
22,CC(C)Cn1c(N)cc(=O)n(C)c1=O [TCMDC-123470],3.426

# Reference: PMC4552634, “A New Set of Chemical Starting Points with Plasmodium falciparum Transmission-Blocking Potential for Antimalarial Drug Discovery” (PLoS ONE, 2015)
